# “And” between values parts separate entries of the source, which are not always exact repeats. Equal values may be shown once. Inconclusive results are not listed. A call without a number means that no potency is given here. Values without a mark were called inactive. The source made the active and inactive calls. Calls come from the whole dose curve; as a rule, active = well fitted cell-killing curve with a large enough effect; inconclusive = small, poorly fitted or top-dose-only effect; inactive = flat fitted curve, though single readings scatter.
# Tests used:
# [1] = Cellular viability qHTS for adrenocortical cancer (ACC) cell line NCI-H295R (AID 1963990); note: nearly all actives have a fitted effect of over 60% in size
# In short: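 Readout: CellTiter-Glo luminescence, 20 min RT. Exposure: 48 h, 37C/5% CO2. Cells: NCI-H295R, ITS-DMEM serum-free. Range: up to 46 uM. Analysis: 4PL fit, IC50 plus efficacy.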
# [2] = Cellular viability qHTS for adrenocortical cancer (ACC) cell line SW-13 (AID 1963989); details: SW-13 ACC cells viability, CellTiter-Glo, 48 h; activity (max response): hits give low values; note: nearly all actives have a fitted effect of over 65% in size;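 for activity (max response): cells grown in serum-free medium with ITS supplement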
# In short: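 Compound titrations (up to 46 uM final, in DMSO) were applied to SW-13 cells for 48 h at 37C/5% CO2. Reading used CellTiter-Glo after 20 min at room temperature; fitted curves yielded IC50 and efficacy.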
# Potency is the fitted concentration of half-maximal effect.
SMILES,Potency [1],activity (max response) [2],Potency [2]
O=c1[nH]c2ccccc2n1C1CCN(CCCC(c2ccc(F)cc2)c2ccc(F)cc2)CC1,23.1 µM (active),,
CC(N[C@H]1C[C@@H]1c1ccccc1)c1ccc2c(c1)OCCO2 (stereo partly drawn),inactive,,
c1ccc(CN2CCNCC2)cc1,inactive,-9.53%,
C[C@@H]1CC[C@H]2[C@@H](C)C(=O)O[C@@H]3O[C@@]4(C)CC[C@@H]1[C@]32OO4,inactive,,
O=C1NCN(c2ccccc2)C12CCN(CCCOc1ccc(F)cc1)CC2,inactive,,
CC1Sc2c(C(=O)O)c(=O)c3cc(F)c(N4CCNCC4)cc3n21 (stereo not drawn),inactive,7.63%,
CNCC(=O)c1ccc(O)c(O)c1,inactive,2.58%,
Cc1cccc(Cc2cnc[nH]2)c1C,inactive,-10.7%,
COc1cc(CC#N)cc(OC)c1OC,inactive,,
Cn1c(CCCCCCC(=O)NO)nc2cc(N(CCCl)CCCl)ccc21,8.91 µM (active),,15.8 µM (active)
C[C@H](CN1CCOCC1)C(C(=O)N1CCCC1)(c1ccccc1)c1ccccc1,inactive,-12.8%,
CC#C[C@]1(O)CC[C@H]2[C@@H]3C[C@H](C)C4=CC(=O)CC[C@]4(C)[C@H]3CC[C@@]21C,8.2 µM (active),,
C[C@@H]1CC2=CC(=O)CC[C@@H]2[C@H]2CC[C@@]3(C)[C@@H](CC[C@]3(C)O)[C@@H]21,inactive,,
CCOC(C(=O)OCCN(C)C)(c1ccccc1)c1ccccc1,inactive,-0.322%,
CCc1cc2c(s1)-n1c(C)nnc1CN=C2c1ccccc1Cl,inactive,12.2%,
CC[C@@H](CO)NC(=O)[C@@H]1C=C2c3cccc4[nH]cc(c34)C[C@H]2N(C)C1,inactive,,
C[C@]12CCC(=O)C(O)=C1CC[C@@H]1[C@@H]2CC[C@]2(C)C(=O)CC[C@@H]12,inactive,4.45% and 4.46%,

SMILES,Potency [1],activity (max response) [2],Potency [2]
CCCOC(=O)Cc1ccc(OCC(=O)N(CC)CC)c(OC)c1,inactive,,
COc1ccc(C(c2ccc(OC)cc2)C(Cl)(Cl)Cl)cc1,28.2 µM (active),,
O=C(O)C1=CCCN(CCOC(c2ccc(C(F)(F)F)cc2)c2ccc(C(F)(F)F)cc2)C1,inactive,,
Nc1c(Cl)c(Cl)c(Cl)c(Cl)c1Cl,inactive,-9.89%,
CCCCC/C=C\C/C=C\C/C=C\C/C=C\CCCC(=O)NCC(=O)O,inactive,,
Cc1nc2ccccc2c(=O)n1-c1ccccc1Cl,inactive,-17.2%,
Nc1ccc(N)cc1,inactive,5.64%,
CCOC(=O)C1(c2ccccc2)CCN(CCc2ccc(N)cc2)CC1,inactive,-18.4%,
CC(C)=CC1C(C(=O)OCc2cccc(Oc3ccccc3)c2)C1(C)C (stereo not drawn),inactive,3.55%,
C=CC[C@]1(O)CC[C@H]2[C@@H]3CCC4=CC(=O)CCC4=C3C=C[C@@]21C,inactive,,
COc1ccc2[nH]cc(CCN(C(C)C)C(C)C)c2c1,inactive,-8.69%,
CC(C)c1c(CN(C)C(C)Cc2ccccc2)n(C)n(-c2ccccc2)c1=O (stereo not drawn),inactive,,
CN(C)CCc1c[nH]c2ccc(O)cc12,inactive,2.14%,
O=C(CCCN1CCC(n2c(=O)[nH]c3ccccc32)CC1)c1ccc(F)cc1,inactive,-18.7%,
CC(C)[C@]12O[C@H]1[C@@H]1O[C@@]13[C@@]1(C)CCC4=C(COC4=O)[C@@H]1C[C@@H]1O[C@@]13C2=O,0.631 µM (active),,0.141 µM (active)
O=S(=O)(c1ccc(Cl)cc1)c1ccc(Cl)cc1,inactive,,
O=C1OC(CCN2CCCCC2)OC1(c1ccccc1)c1ccccc1 (stereo not drawn),25.9 µM (active),2.23%,

# From PubChem BioAssay (NCATS)
